Hit rate of the full screen: of about 220,000 compounds, about 530 (0.24%) were called active. Shown is part of a subset that was picked to be rich in actives. Results with a measured potency or affinity are listed apart. Values without a mark were called inactive. Cut-off read from the data, not from the text of the source: active = inhibition above about 13%; inconclusive = no clear call, values can overlap the other calls; inactive = below that.

For this assay, the target named is Bifunctional protein GlmU (Mycobacterium tuberculosis (strain ATCC 25618 / H37Rv)) (UniProt P9WMN3). As to the kind of experiment: inhibition of mycobacterial GlmU enzyme – biochemical, glucosamine-1-phosphate acetyltransferase (AID 1376).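 Note: 0% = complete reaction with vehicle and 100% = reaction without substrate.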 The following applies: M. tuberculosis GlmU acetyltransferase enzyme assay; stronger effect = higher value;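 tested at 30 µM in the primary screen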.
Bifunctional protein GlmU (Mycobacterium tuberculosis (strain ATCC 25618 / H37Rv)), sequence (P9WMN3 whole entry, looked up): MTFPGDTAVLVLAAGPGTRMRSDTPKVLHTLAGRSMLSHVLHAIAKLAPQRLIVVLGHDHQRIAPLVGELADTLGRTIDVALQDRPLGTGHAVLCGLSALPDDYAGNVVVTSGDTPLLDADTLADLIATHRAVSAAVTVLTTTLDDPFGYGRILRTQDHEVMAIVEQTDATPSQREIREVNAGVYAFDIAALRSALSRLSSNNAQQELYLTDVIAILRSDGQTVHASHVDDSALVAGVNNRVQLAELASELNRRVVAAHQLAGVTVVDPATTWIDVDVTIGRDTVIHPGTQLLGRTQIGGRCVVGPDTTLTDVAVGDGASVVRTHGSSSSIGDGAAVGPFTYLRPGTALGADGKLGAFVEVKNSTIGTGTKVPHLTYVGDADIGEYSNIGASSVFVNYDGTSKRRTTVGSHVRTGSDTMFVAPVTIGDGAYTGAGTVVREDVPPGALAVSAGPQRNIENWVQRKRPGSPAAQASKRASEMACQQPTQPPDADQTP
Usually inhibition stands for the drop in the measured response relative to a control, in per cent. For `O=C1CN=C(c2ccc(Br)cc2)c2oc3ccccc3c2N1`, the inhibition was 14.2% (active).

Regarding `O=C(NCc1ccco1)c1ccc2c(c1)C(=O)c1ccccc1-2`, the inhibition is -0.25%.

As for `COC(=O)C1NN=C(C(=O)c2ccccc2)C1c1ccccc1` (stereo not drawn), the inhibition was -3.17%. Take `Cn1cnnc1SCc1cccc(Br)c1`: the inhibition is 2.34%. Then `COc1cccc(NS(=O)(=O)c2ccc3c(c2)C2C=CCC2C(c2ccc(C(=O)O)cc2)N3)c1` (stereo not drawn), with 13.1% (active); and `Cc1ccnc(SCc2cn3c(C)cc(C)nc3n2)n1`, with -0.65%; and `NS(=O)(=O)c1cc(C(=O)OCC(=O)NC2CC2)ccc1Cl`, with 0.47%.

Take `Clc1ccc(-c2nnc(CSc3nnc(-c4cccs4)n3Cc3ccccc3)o2)cc1`: the inhibition was -1.83%. Then `COc1cc(/C=C2/C(=N)N3C=CSC3=NC2=O)ccc1OCCCOc1ccccc1C`, with -3.86%; and `CCOc1ccc(NC(=O)C2=C(C)C(=O)OC23CCC(C)CC3)cc1` (stereo not drawn), with 3.82%; and `N#C/C(=C\c1ccc(C(=O)O)cc1)c1nc2sc3c(c2c(=O)[nH]1)CCCC3`, with 14.3% (active). Then `CCCCNC(=O)CSc1nc2ccc(N3CCOCC3)cc2c(=O)n1CCc1ccccc1`, with -5.21%. Then `CCSc1ccccc1C(=O)NC1CCCCC1`, with 2.94%; and `CNC(=S)N/N=C/c1ccc(-c2cccc(C(=O)O)c2)o1`, with 6.34%; and `O=C(CCN1C(=O)c2ccccc2C1=O)NC(=S)Nc1ccccc1Cl`, with -2.84%. With `Cc1ccc(N(CC(=O)N/N=C/c2cc(C)n(-c3ccccc3)c2C)S(C)(=O)=O)c(C)c1`, the inhibition is 1.57%.

Take `S=c1[nH]nc(-c2cccnc2)n1/N=C/C=C/c1ccco1`: the inhibition is 7.53%.

For the compound `CC1CC(=O)c2c(cc3c(-c4c(O)cc(O)c5c(O)c6c(cc45)OC(C)CC6=O)c(O)cc(O)c3c2O)O1` (stereo not drawn), the inhibition is 18.9%.

Turning to `CC(=O)c1ccc(NC(=S)NC(=O)c2c(Cl)c(C)nn2C)cc1`, the inhibition was 5.85%. In the case of `O=c1/c(=C\c2ccc(O)cc2)sc2n1C(c1ccccc1)C(c1ccccc1)=NN=2` (stereo not drawn), the inhibition was 15.3% (active). With `CC(C)COc1ccc(C2NC(=O)NC2=O)cc1` (stereo not drawn), the inhibition is -0.34%. `Cc1ccc(SC(C)c2nc(-c3ccncc3)no2)cc1` (stereo not drawn): the inhibition is 5.19%. Then `Cc1cc(/C=C2\C(=O)NC(=O)N(c3ccc(F)cc3)C2=O)c(C)n1-c1cccc(C(=O)O)c1`, with 2.99%. As for `COc1ccc(OC)c(C(c2c(O)c3ccccc3oc2=O)c2c(C)n(C)n(-c3ccccc3)c2=O)c1` (stereo not drawn), the inhibition was 13.2% (active). Then `CC(=O)Oc1ccccc1N(C(C)=O)S(=O)(=O)c1cccc([N+](=O)[O-])c1`, with 2.75%; and `O=C(COC(=O)c1cccs1)NCC1CCCCC1`, with -4.05%; and `O=S1(=O)c2ccccc2N=NN1Cc1ccc(Cl)cc1`, with 8.76%.

In the case of `CCNc1nc(N2CCCCC2)nc(-n2nnc(C(=O)OCC)c2C)n1`, the inhibition is 13.5% (active).

The values above are taken from PubChem BioAssay AID1376 (SRMLSC, 2008).
